{"source": "ChEMBL document CHEMBL3988442", "about": "“University of Dundee, Small-Polar-MMV Screening Library” (2021)", "note": "Screen size: about 48,000 compounds; about 13,000 (27%) showed an effect of 50% or more. The list shows a part of the results.", "data": [{"test_system": "Wolbachia pipientis", "test": "Anti-Wolbachia Cell-Based Screen", "format": "functional", "parameters": "scale not given: in the data most compounds retested in dose-response had high values", "conditions": "5 µM", "units": {"Percent Effect": "%"}, "values": [{"smiles": "Cn1c(C2CC2)nc2c1CCN(CC(=O)Nc1nncs1)C2", "Percent Effect": -1.4}, {"smiles": "Cc1cc(=O)c(C(=O)N(C)Cc2ccc(Cl)c(F)c2)c[nH]1", "Percent Effect": 0.1621}, {"smiles": "CC(C)c1nc(C2CCCN(c3nccc(N4CCCC4)n3)C2)no1", "note": "(stereo unspecified)", "Percent Effect": -3.198}, {"smiles": "COc1cccc2c1OCC(C(=O)NCc1c(C)noc1C)C2", "note": "(stereo unspecified)", "Percent Effect": -13.16}, {"smiles": "c1nc(N2CCCC(Cn3cncn3)C2)c2ccsc2n1", "note": "(stereo unspecified)", "Percent Effect": 13.9}, {"smiles": "CCCC(=O)N1CCCC(c2ccccn2)C1", "note": "(stereo unspecified)", "Percent Effect": 152.5}, {"smiles": "COc1ccc(C(N)c2cccc(S(C)(=O)=O)c2)cc1", "note": "(stereo unspecified)", "Percent Effect": 4.589}, {"smiles": "Cn1ncc2c1C(COCC1CC1)CN(Cc1ccsc1)C2", "note": "(stereo unspecified)", "Percent Effect": 99.94}, {"smiles": "CC(=O)N1CCN(c2cc(-c3ccccc3)nc3c(C)c(C)nn23)CC1", "Percent Effect": -0.0371}, {"smiles": "Cc1ccc(CN2CCCC(c3cncc(C)n3)C2)cn1", "note": "(stereo unspecified)", "Percent Effect": 118.4}, {"smiles": "COCCN(C)CCN1CC2(CCN(C3CCCOC3)CC2)OC1=O", "note": "(stereo unspecified)", "Percent Effect": -0.4921}, {"smiles": "CC(CN1CCC2(CC1)c1nc[nH]c1CCN2S(C)(=O)=O)C(F)(F)F", "note": "(stereo unspecified)", "Percent Effect": -8.098}, {"smiles": "Cc1cccc(CS(=O)(=O)CC(=O)NCCCOC(C)C)c1", "Percent Effect": -2.072}, {"smiles": "O=C(c1nccc2ccccc12)N1CCCCC1Cn1cccn1", "note": "(stereo unspecified)", "Percent Effect": 116.9}, {"smiles": "Cc1cc(C)c(-n2cccn2)c(CN2CCOCC(CN(C)C)C2)c1", "note": "(stereo unspecified)", "Percent Effect": 9.231}, {"smiles": "O=C(O)C(F)(F)F.O=C(O)C(F)(F)F.O=C(O)[C@]12CCCN(Cc3ccsc3)C[C@H]1CN(c1ccccn1)C2", "Percent Effect": -13.21}, {"smiles": "O=C(c1cnccn1)N1CCc2c(COCC3CC3)cncc2C1", "Percent Effect": -0.9982}, {"smiles": "CC(C)NC(=O)[C@H]1CCS(=O)(=O)[C@@H]2CN(c3ncc(F)cn3)C[C@H]12", "Percent Effect": -13.53}, {"smiles": "O=C(NC[C@H]1OC[C@@H](NCc2ccccc2)[C@@H]1O)Nc1ccccc1", "Percent Effect": -15.87}, {"smiles": "CCc1noc(C(C)N2CCC(NS(=O)(=O)c3ccccc3)CC2)n1", "note": "(stereo unspecified)", "Percent Effect": -5.336}, {"smiles": "CC(C)c1cc(C2CCCN2C(=O)CN2C(=O)CCNC2=O)no1", "note": "(stereo unspecified)", "Percent Effect": 96.7}, {"smiles": "CCNc1cc2c(nn1)CCN(C(=O)c1cc3c(s1)CCOC3)C2", "Percent Effect": 6.196}, {"smiles": "Cc1csc(CNC(=O)NC2CCCN(S(C)(=O)=O)C2)n1", "note": "(stereo unspecified)", "Percent Effect": -1.577}, {"smiles": "O=C(O)C(F)(F)F.O=C(O)C(F)(F)F.c1cc(CN2CCO[C@H]3[C@H](OCCN4CCCC4)CC[C@@H]32)co1", "Percent Effect": 81.09}, {"smiles": "CCCC(O)CN1CC(C)(C)CN(C(=O)c2ccc(SC)cc2)CC1=O", "note": "(stereo unspecified)", "Percent Effect": 118.8}, {"smiles": "CN(CCO)Cc1nnc(C2CCN(C[C@H]3[C@@H]4CNC[C@@H]43)CC2)n1C", "Percent Effect": -4.687}, {"smiles": "CC(C)[C@@H]1CN(CCOc2ccc(Cl)cc2)C[C@H]1NS(C)(=O)=O", "Percent Effect": 1.84}, {"smiles": "OC1CCN(C2CCN(Cc3cccc(Cn4cccn4)c3)CC2)CC1", "Percent Effect": 19.22}, {"smiles": "CCN(CC)C1CCN(C(=O)NCc2c(C)noc2C)CC1", "Percent Effect": -4.062}, {"smiles": "Cc1noc(C)c1CN1C[C@H](OCC2CCN(C)CC2)[C@H]2COC[C@H]21.O=C(O)C(F)(F)F.O=C(O)C(F)(F)F", "Percent Effect": 122.2}, {"smiles": "Cc1cccc(CNCc2c(C)nn(C)c2N2CCOCC2)n1", "Percent Effect": -8.764}, {"smiles": "CC(C)c1noc(C(C)S(=O)(=O)Cc2nc(C3CC3)no2)n1", "note": "(stereo unspecified)", "Percent Effect": 8.57}, {"smiles": "Cc1ccc(N2CCCc3sc(C(=O)NCc4ccc(C)o4)nc32)nn1", "Percent Effect": -0.9915}, {"smiles": "Cc1nc(C)n(C2CCCN(C(=O)CCOc3cccc(F)c3)C2)n1", "note": "(stereo unspecified)", "Percent Effect": 103.4}, {"smiles": "CC(NC(N)=O)C(=O)NCc1ccnc(Oc2ccc(F)cc2)c1", "note": "(stereo unspecified)", "Percent Effect": -14.04}, {"smiles": "CCn1cnnc1CCNC(=O)c1ccc(Br)cc1F", "Percent Effect": -14.54}, {"smiles": "COCCn1c(=O)n(Cc2ccccc2C)c2cc(C(=O)O)ccc21", "Percent Effect": -8.391}, {"smiles": "O=C(CS(=O)(=O)Cc1ccc(Br)cc1F)Nc1cn[nH]c1", "Percent Effect": -22.34}, {"smiles": "Fc1cnc(N2C[C@@H]3COC[C@]3(COc3ccccn3)C2)nc1.O=C(O)C(F)(F)F.O=C(O)C(F)(F)F", "Percent Effect": 104.4}, {"smiles": "CCN(CC)C(=O)Cn1c(-c2ccc(Cl)cc2)nc(C)c(CCO)c1=O", "Percent Effect": 119.6}, {"smiles": "COc1ccccc1S(=O)(=O)Nc1ccc2c(C(=O)O)c[nH]c2c1", "Percent Effect": -5.607}, {"smiles": "COCCN1CC2(CCCN(c3ncc(Cl)cc3F)C2)CCC1=O", "note": "(stereo unspecified)", "Percent Effect": 2.913}, {"smiles": "CCOC1CCCN(C(=O)c2ccccc2NCc2cccnc2)C1", "note": "(stereo unspecified)", "Percent Effect": 55.92}, {"smiles": "COc1ccc(CSCC(O)CO)c(Cl)c1", "note": "(stereo unspecified)", "Percent Effect": -5.402}, {"smiles": "Cc1ccc(S(=O)(=O)Cc2noc([C@@H]3C[C@@H](O)CN3)n2)cc1", "Percent Effect": 5.528}, {"smiles": "Cc1cc(-c2cnc(NC3CC3)nc2-c2ccoc2C)on1", "Percent Effect": 65.28}, {"smiles": "CNC(=O)CC1CC2(CCN(c3ncccn3)CC2)c2ccccc21.O=C(O)C(F)(F)F", "note": "(stereo unspecified)", "Percent Effect": -15.28}, {"smiles": "Cc1ccc(NC(=O)CNC(C)CN2CCCCC2)c(F)c1", "note": "(stereo unspecified)", "Percent Effect": 7.732}, {"smiles": "CN(C)C(=O)CNC(CC(F)(F)F)c1ccc(Cl)cc1", "note": "(stereo unspecified)", "Percent Effect": 1.329}, {"smiles": "Cc1cccc(C(=O)N2CCCN(Cc3cnn(C)c3)CC2)n1", "Percent Effect": -11.33}, {"smiles": "Cc1c(F)cc(C(=O)O)cc1S(=O)(=O)Nc1ccc2c(c1)OCCO2", "Percent Effect": -12.89}]}]}
